Bioassay records as filed in PubChem BioAssay.
KB-V1 MDR tox = kills drug-selected multidrug resistant KB-V1 cells | KB-V1 MDR cells viability, CellTiter-Glo, 72 h | Potency, µM (highest dose often 46.1 µM), most hits filed as cytotoxic | actives 3.4% (n = 400,000); note: nearly all actives have a fitted effect of over 60% in size
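KB-V1 MDR subline cells in DMEM (phenol-red free, 10% FBS) exposed to compounds in qHTS concentration series for 72 h at 37 degrees C. Viability read by CellTiter-Glo luminescence; concentration-effect curves fitted after normalization and correction.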
SW480 rerep = induces DNA re-replication in SW480 colon adenocarcinoma cells | SW480 DNA re-replication, Hoechst DNA content imaging, 48 h | Potency, µM (titrated, usually from 46.1 µM), actives largely listed as activators | actives 1.8% (n = 340,000) | AID 624297; note: nearly all actives have a fitted effect of over 55% in size
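Readout is total intensity of Hoechst-stained nuclei, excited at 405 nm and collected at 500-530 nm. Compound treatment lasted 48 hr at 37 C in 5% CO2 before staining.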
KB-3-1 cytotox = KB-3-1 parental cell cytotoxicity; KB-3-1 viability, CellTiter-Glo ATP luminescence, 72 h; AID 1347075; actives 1.4% (n = 400,000); Potency, µM (top dose mostly 46.1 µM), usual class: cytotoxic; note: nearly all actives have a fitted effect of over 60% in size
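Parental KB-3-1 adenocarcinoma cells in phenol-red-free DMEM with 10% FBS were pin-treated with compounds at several concentrations, incubated 72 h at 37 °C, and viability read by CellTiter-Glo luminescence; concentration-effect curves were fitted after normalization.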
MCF10A rereplic = induces DNA re-replication in MCF 10a normal breast cells; AID 624296; actives 2.9% (n = 350,000); MCF 10A DNA re-replication, Hoechst nuclear intensity, 48 h; Potency, µM (series often up to 46.1 µM), usual class: activators; note: nearly all actives have a fitted effect of over 50% in size
ELG1 repair inh = ELG1-dependent DNA repair inhibition; AID 504467; Potency, µM (top dose mostly 46.1 µM), usual class: inhibitors; HEK293T ELG1-luciferase reporter, luminescence, 16 h; DNA damage induced by 5-fluorouridine; actives 2.3% (n = 330,000); note: nearly all actives have a fitted effect of over 55% in size
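HEK293T cells expressing luciferase-tagged ELG1 (2,000/well) received 5-Fluorouridine plus compound or DMSO for 16 hr at 37 °C. Luciferase was read by ONE-Glo luminescence after 30 min at room temperature.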
Large screens that a line does not name were inactive. In the library only some 8.1% were active in any assay of this set; here they are far more common. Calls come from the whole dose curve; as a rule, active = well fitted curve in the direction sought with a large enough effect; inconclusive = small, poorly fitted or top-dose-only effect, or another doubt; inactive = no such curve, though single readings can be large; an effect the other way counts as inactive or inconclusive.

COc1ccc(C(=O)Nc2cccc(C(=O)NCc3ccccc3)c2)cc1	KB-V1 MDR tox inconclusive
O=C(/C=C/c1ccnc2ccccc12)c1cccs1	KB-V1 MDR tox inconclusive, SW480 rerep inconclusive, MCF10A rereplic 9.2µM, ELG1 repair inh inconclusive
COc1ccc(NC(=O)COC(=O)C(NC(=O)c2ccc(C)cc2)C(C)C)cn1 (stereo not given)	KB-V1 MDR tox 15µM, ELG1 repair inh inconclusive
Cc1ccc(CN(Cc2ccc(C)o2)C(=S)NCC(=O)O)cc1	ELG1 repair inh inconclusive
Cc1nnc(SCc2cc(=O)oc3ccc4ccccc4c23)n1Cc1ccccc1	KB-V1 MDR tox 16µM
CCO[C@@H]1OC(C(=O)Nc2ccccc2)=C[C@H](c2ccc(Br)cc2)[C@H]1CCCO	SW480 rerep inconclusive
COc1cc(-c2nnc(CSc3nnc(Nc4ccc(Oc5ccccc5)cc4)s3)o2)cc(OC)c1OC	KB-3-1 cytotox inconclusive, ELG1 repair inh 7.3µM
COC(=O)c1ccc(-c2sc3nc(N4CCOCC4)c4c(c3c2N)CCCC4)o1	SW480 rerep 0.631µM, KB-3-1 cytotox inconclusive, MCF10A rereplic inconclusive, ELG1 repair inh inconclusive
Cc1c(CC(=O)N2CCN(C(=O)C3COc4ccccc4O3)CC2)c(=O)oc2cc(O)c(Cl)cc12 (stereo not given)	KB-V1 MDR tox inconclusive, SW480 rerep inconclusive, ELG1 repair inh inconclusive
O=[N+]([O-])c1cc(S(=O)(=O)C(F)(F)F)ccc1Sc1nc2ccccc2s1	KB-V1 MDR tox inconclusive, SW480 rerep 13µM, KB-3-1 cytotox 3.3µM, MCF10A rereplic inconclusive
Cc1cc(Nc2nc3ccccc3nc2Cl)n(-c2ccccc2C)n1	MCF10A rereplic inconclusive
CC(=O)N1c2ccc(S(=O)(=O)N3c4ccccc4CC3C)cc2CC1C (stereo not given)	none
COCCCNc1oc(/C=C/c2ccccc2)nc1C#N	SW480 rerep 7.94µM, MCF10A rereplic 16.4µM, ELG1 repair inh inconclusive
COc1ccc(CN(CCC(c2ccccc2)c2ccco2)C(=O)c2ccco2)cc1 (stereo not given)	MCF10A rereplic inconclusive, ELG1 repair inh inconclusive
COc1cccc(-c2nnc(NC(=O)c3ccc4ncsc4c3)o2)c1	KB-V1 MDR tox inconclusive, KB-3-1 cytotox inconclusive, MCF10A rereplic 6.51µM
Cc1cccc(NC(=O)COC(=O)c2ccc(S(=O)(=O)N3CCCCCC3)cc2)c1	KB-V1 MDR tox 16µM
CCSc1nnc(NC(=O)c2csc3c2CCCC3)s1	SW480 rerep 15µM, MCF10A rereplic inconclusive
C[C@H](CO)N1C[C@H](C)[C@@H](CN(C)Cc2ccc(-c3ccccc3)cc2)Oc2c(NC(=O)Nc3ccc4c(c3)OCO4)cccc2C1=O	KB-3-1 cytotox inconclusive, MCF10A rereplic inconclusive, ELG1 repair inh 23µM
Cc1nc2nc(CSc3nnc(C)s3)cc(=O)n2[nH]1	none
COc1cc2cc(CN(CCc3cccc(C)c3)C(=S)NCCCN(C)C)c(=O)[nH]c2cc1OC	SW480 rerep inconclusive
Cc1ccc(N(Cc2ccc([N+](=O)[O-])cc2)C(=O)c2ccco2)cc1C	KB-V1 MDR tox 10µM
O=C(CCl)N(c1ccccc1)c1c[nH]c2ccccc12	KB-V1 MDR tox 16.4µM, SW480 rerep inconclusive, KB-3-1 cytotox 16.4µM, MCF10A rereplic 14.6µM, ELG1 repair inh 20.6µM
CCCc1nc(SCC(=O)NC2CCCC2)c2ccccc2n1	MCF10A rereplic inconclusive
COc1ccc(N2CCN(C(=O)CCNS(=O)(=O)c3cccs3)CC2)cc1	none
N=c1oc2cc(O)ccc2cc1C(=O)Nc1ccccn1	none (no result: KB-V1 MDR tox, SW480 rerep, KB-3-1 cytotox, MCF10A rereplic)
CC(=O)O[C@H]1CC[C@H]2[C@@H]3CCc4cc(O)ccc4[C@H]3CC[C@]12C	KB-V1 MDR tox 15µM, SW480 rerep inconclusive, KB-3-1 cytotox inconclusive, MCF10A rereplic inconclusive, ELG1 repair inh inconclusive
Cc1cc(-n2c(C)cc(C(=O)CCl)c2C)no1	KB-V1 MDR tox inconclusive, SW480 rerep inconclusive, KB-3-1 cytotox inconclusive, MCF10A rereplic 3.3µM
N#C/C(=N\Nc1ccccc1)C(N)=S	ELG1 repair inh inconclusive
COc1ccc2cc3c(N)nn(C(=O)Cc4ccc(Cl)cc4)c3nc2c1	MCF10A rereplic inconclusive, ELG1 repair inh inconclusive
CCc1c(C)c2cc(Cl)c(O)c(CN3CCCC3)c2oc1=O	SW480 rerep 20.6µM, MCF10A rereplic inconclusive
Cc1cc(N2CCOCC2)nc(SCc2c(Cl)cccc2Cl)n1	SW480 rerep inconclusive, KB-3-1 cytotox inconclusive, MCF10A rereplic inconclusive
COc1ccccc1CNC(=O)c1cccnc1	KB-V1 MDR tox inconclusive
O=[N+]([O-])c1cc(Cl)ccc1N1CCN(c2cccc(C(F)(F)F)c2)CC1	KB-V1 MDR tox inconclusive, MCF10A rereplic inconclusive
COc1ccc(Br)cc1S(=O)(=O)NCc1ccccn1	MCF10A rereplic inconclusive
COc1ccc(S(=O)(=O)Nc2ccccc2)cc1	none (no result: ELG1 repair inh)
COC(=O)c1cc(Br)ccc1-c1ccc(/C=N/n2nnnc2N)o1	ELG1 repair inh inconclusive
COc1ccc(-n2c(C)cc(C(=O)CN3C(=O)c4ccccc4C3=O)c2C)cc1	ELG1 repair inh inconclusive
COc1ccc(NS(=O)(=O)c2ccc3c(c2)CCCN3C(=O)C2CCC2)cc1OC	KB-V1 MDR tox inconclusive, KB-3-1 cytotox 2.6µM (no result: SW480 rerep, MCF10A rereplic, ELG1 repair inh)
C[N+](C)(C)CCN(Cc1ccc(Cl)cc1)c1ccccn1	none
Cc1nc(SCc2nc3ccc(C(=O)c4ccccc4)cc3[nH]2)c2oc3ccccc3c2n1	MCF10A rereplic inconclusive, ELG1 repair inh 4.61µM
CC(=O)N1c2ccc(S(=O)(=O)N3CCC(C(=O)N4CCN(c5ccccc5F)CC4)CC3)cc2CC1C (stereo not given)	ELG1 repair inh 21µM
CCCC(=O)N1CCN(c2ccc(NC(=S)NC(=O)c3cccc(C)c3)cc2)CC1	KB-V1 MDR tox inconclusive, KB-3-1 cytotox inconclusive, ELG1 repair inh 16µM
CCc1ccc(NC(=O)C(C)OC(=O)CCN2C(=O)C3CC=CCC3C2=O)cc1 (stereo not given)	MCF10A rereplic inconclusive (no result: ELG1 repair inh)
CC(=O)c1c(C)oc2c1cc(NS(=O)(=O)c1ccc(Br)cc1)c1ccccc12	KB-V1 MDR tox inconclusive, KB-3-1 cytotox 5.2µM (no result: SW480 rerep, MCF10A rereplic, ELG1 repair inh)
O=C(CSc1nc(CCC2CCCC2)nc2ccccc12)NCc1ccc2c(c1)OCO2	KB-V1 MDR tox inconclusive, MCF10A rereplic 10.3µM, ELG1 repair inh inconclusive
Cc1ccc(-n2nc3c(=O)n(CC(=O)NCc4ccco4)nc(C)c3c2C)cc1	none (no result: SW480 rerep, MCF10A rereplic, ELG1 repair inh)
C=C1CCN(C(C(=O)OC)C(C)C)S(=O)(=O)c2ccc(F)cc21 (stereo not given)	none
Cc1ccccc1Nc1nc(Nc2ccccc2C)nc(SC2=NCCS2)n1	KB-V1 MDR tox 16µM, ELG1 repair inh inconclusive
CN=CC1=C(O)c2ccccc2C1=O	MCF10A rereplic 13µM
O=C(NCCN1CCOCC1)c1ccccc1N1C(=O)[C@@H]2Cc3c([nH]c4ccccc34)C(c3ccc(F)cc3)N2C1=O (stereo not given in full)	KB-V1 MDR tox inconclusive, ELG1 repair inh 5.2µM
C[C@H](NC(=O)c1nc[nH]c1C(=O)N(C)Cc1ccccc1)c1ccccc1	none
CN(C)S(=O)(=O)Oc1ccc(C(=O)Nc2cccc(C(F)(F)F)c2)cc1	KB-3-1 cytotox inconclusive, ELG1 repair inh 21µM
O=C(O)CSc1cc(NS(=O)(=O)c2ccc(Br)cc2)c2ccccc2c1O	KB-V1 MDR tox inconclusive, SW480 rerep inconclusive, MCF10A rereplic inconclusive, ELG1 repair inh 15µM
CCN=C(Nc1ccc2c(c1)OCO2)SC1CC(=O)N(c2ccc(OC)cc2)C1=O (stereo not given)	KB-V1 MDR tox inconclusive, ELG1 repair inh 16µM
COc1c(Br)cc([N+](=O)[O-])c(OC)c1C(=O)NC(=O)Nc1cc(Cl)cc(Cl)c1	KB-V1 MDR tox 6.5µM, KB-3-1 cytotox inconclusive, MCF10A rereplic inconclusive, ELG1 repair inh inconclusive
Nc1[nH]c(=O)nc2c1ncn2C1OC(CO)C(O)C1O (stereo not given)	none (no result: SW480 rerep, MCF10A rereplic, ELG1 repair inh)
